# Inconclusive results are not listed. The source holds several records for some structures; these can differ, active in one and inactive in another. The source made the active and inactive calls. How the source made its calls, unless noted: active means hit-call score of the fitted dose curve at least 0.9, where 1 is the maximum; inactive means score below 0.9.
# Legend:
# [1] = read-out: Interleukin 6 (IL6), IL6 (gene 3569); experiment: BSK_BT_xIL6: BioMAP Diversity Plus: BT Assay for Interleukin 6 (IL6) Biomarker Activity (AID 2284228); conditions: primary human B cells with PBMC
# In short: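 B cells and peripheral blood mononuclear cells (human primary co-culture) were dosed with chemical, and after 24 h IL-6 released into the medium was measured by Luminex xMAP. Responses were analysed as gain of signal over DMSO control.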
# [2] = read-out: Interleukin 17A (IL17A), IL17A (gene 3605); experiment: BSK_BT_xIL17A: BioMAP Diversity Plus: BT Assay for Interleukin 17A (IL17A) Biomarker Activity (AID 2284229); conditions: primary human B cells with PBMC
# In short: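 Secreted IL-17A was the measured endpoint, read by Luminex xMAP multiplex in supernatants of a human B cell/PBMC co-culture harvested 24 h after chemical dosing. Signal increase relative to DMSO defined activity.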
# [3] = read-out: Tumor necrosis factor (Homo sapiens) (UniProt P01375); experiment: BSK_BT_xTNFa: BioMAP Diversity Plus: BT Assay for Tumor necrosis factor alpha (TNF-alpha) Biomarker Activity (AID 2284230); conditions: primary human B cells with PBMC
# In short: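 Compounds were added to a B cell plus PBMC co-culture, and after 24 h secreted TNF-alpha was quantified with Luminex xMAP technology, with responses fitted upward from the DMSO control.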
# [4] = read-out: Vascular cell adhesion molecule 1 (VCAM1), VCAM1 (gene 7412); experiment: BSK_MyoF_VCAM1: BioMAP Diversity Plus: MyoF Assay for Vascular cell adhesion molecule 1 (VCAM1) Biomarker Activity (AID 2284231); conditions: primary human lung fibroblasts
# In short: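 ELISA read-out of VCAM-1 on human lung fibroblasts 24 h after chemical treatment, with positive-direction curve fitting relative to DMSO controls. Parallel cultures were stained with sulforhodamine B for total protein to flag overt cytotoxicity.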
# [5] = UKN4_HCS_LUHMES_cell_viability: Viability Assessment in the University of Konstanz (UKN) Leist Lab Neurite Outgrowth Assay in human LUHMES cells (UKN4) (AID 2284232)
# In short: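 Measured in replated, 2-day-differentiated LUHMES cells treated 24 h; stained 30 min with H-33342 and calcein-AM before high-content imaging.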
# [6] = UKN2_HCS_IMR90_cell_viability: Viability Assessment in the University of Konstanz (UKN) Leist Lab Neural Crest Cell Migration Assay in human induced IMR90 Pluripotent Stem Cells (UKN2) (AID 2284233);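 further: cells exposed to compound for 24 h after a 24 h migration phase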
# In short: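 After calcein-AM/Hoechst staining, viability is quantified by high-content fluorescence imaging, relative to DMSO, in iPSC (IMR90)-derived neural crest cells. Exposure lasts 24 h, starting after a 24 h migration period on PLO/laminin/fibronectin coating.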
# [7] = CCTE_Mundy_HCI_Cortical_NOG_BPCount: CCTE's Neurite Outgrowth Assay in rat cortical cells for Branch Point Count, Mundy Lab (AID 2284237)
# In short: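 Measured 50.33 h after dosing, this morphology endpoint uses rat primary cortical cultures labelled for betaIII-tubulin. Branch points are quantified by high-content imaging, with DMSO as negative control and baseline.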
# [8] = CCTE_Mundy_HCI_Cortical_NOG_NeuronCount: CCTE's Neurite Outgrowth Assay in rat cortical cells for Neuron Count, Mundy Lab (AID 2284236; active means hit-call score of the fitted dose curve at least 0.9, where 1 is the maximum;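 further: neurons counted by imaging betaIII-tubulin and Hoechst stained cortical cells; cells exposed to compound for about 48 hours before fixation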)
# In short: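 Read-out: neuron number by high-content imaging of betaIII-tubulin (Alexa Fluor-488) and Hoechst-labelled rat primary cortical cells.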
# [9] = TAMU_PeakParms_SingleDonor1434_QT: Texas A&M University (TAMU) 1.5-hr Human Induced Pluripotent Stem Cell (iPSC)-derived Cardiomyocytes Calcium (Ca+2) Flux Assay for Cardiotoxicity: QT (decay-rise ratio) (AID 2284235; active means hit-call score of the fitted dose curve at least 0.9, where 1 is the maximum)
# Description: TAMU_PeakParms is a cell-based, multiplexed-readout assay that uses iPSC-derived cardiomyocytes with measurements taken at 1.5 hours after chemical dosing in a microplate: 384-well plate.TAMU_PeakParms_SingleDonor1434_QT is a phenotype derived from the decay.rise.ratio.avg parameter and uses an EC05 as its POD (5% increase in decay/rise ratio, compared to controls). Decay.Rise.Ratio.Average measures as the average ratio between the rise time and the decay time of the calcium flux, using Fluorescence intensity as a functional reporter from Calcium (Ca+2) flux assay technology. Before modeling, data is preprocessed to remove data points where there is a cessation of beating (where peak.freq.avg equals 0) and data points after they develop of a severe notch phenotype in order to avoid capturing non monotonic effects related to an advanced pathology.Data from the assay component TAMU_PeakParms_SingleDonor1434_QT was analyzed into 1 assay endpoints. This assay endpoint, TAMU_PeakParms_SingleDonor1434_QT_Prolongation, was analyzed in the positive analysis fitting direction relative to DMSO as the negative control and baseline of activity. Using a type of functional reporter, gain-of-signal activity can be used to understand changes in the cardiac function. To generalize the intended target to other relatable targets, this assay endpoint is annotated to the cardiomyocyte function intended target family, where the subfamily is QT interval.
# Each test compound from the chemical master plates was transferred into new tissue culture-treated 384-well microplates using acoustic dispensing (Labcyte Echo 550, Beckman Coulter, Indianapolis, IN) in amounts that would result in 5x concentrations (1, 5, 50, 500 uM) in the working plate in a final volume of 50 uL. Chemicals were randomly divided into 16 separate 384-well plates for screening such that the outer-most wells were left empty (308 wells were used on each plate). […]
# [10] = TAMU_HCS_1.5hr_SingleDonor1434_Cytotoxicity: Cytotoxicity Assessment using High-content Screening (HCS) Fluorescent Imaging for the Texas A&M University (TAMU) 1.5-hr Human Induced Pluripotent Stem Cell (iPSC)-derived Cardiotoxicity Assay (AID 2284234; active means hit-call score of the fitted dose curve at least 0.9, where 1 is the maximum)
# In short: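 Nuclear counts from Hoechst 33342 imaging define cytotoxicity here, with EC10 (10% cell-count loss relative to DMSO) as point of departure. iPSC cardiomyocytes received 0.2-100 uM test chemical in 0.5% DMSO for 1.5 h at 37 C.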
# Chain of Tumor necrosis factor (Homo sapiens) (P01375 whole entry, looked up): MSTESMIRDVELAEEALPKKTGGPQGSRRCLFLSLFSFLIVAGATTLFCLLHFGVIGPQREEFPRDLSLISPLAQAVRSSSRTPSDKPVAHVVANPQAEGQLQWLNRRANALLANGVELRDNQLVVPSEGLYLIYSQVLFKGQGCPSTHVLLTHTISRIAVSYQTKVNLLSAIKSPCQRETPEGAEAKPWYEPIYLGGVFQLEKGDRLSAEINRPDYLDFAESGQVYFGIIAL
structure (smiles),measurement,setting,value
CCCCCCCCCCCCS,outcome,[1],inactive
same,outcome,[2],inactive
same,outcome,[3],inactive
same,AC50,[4],23.1 µM (active)
C=CC(=O)OCC(CO)(COC(=O)C=C)COC(=O)C=C,AC50,[1],994 nM (active)
same,AC50,[2],1.09 µM (active)
same,AC50,[3],1.88 µM (active)
same,AC50,[4],0.964 µM (active)
CCOC(=O)CCCCCCCCC(=O)OCC,outcome,[1],inactive
same,outcome,[2],inactive
same,outcome,[3],inactive
same,outcome,[4],inactive
CC(C)(C)c1cccc(O)c1,outcome,[1],inactive
same,outcome,[2],inactive
same,outcome,[3],inactive
same,outcome,[4],inactive
CC(C)Cc1ccc(C(C)C(=O)O)cc1 (stereo not drawn),outcome,[1],inactive
same,outcome,[2],inactive
same,outcome,[3],inactive
same,outcome,[4],inactive
same,outcome,[5],inactive
same,outcome,[6],inactive
same,outcome,[7],inactive
O=C(O)C(F)(F)OC(F)(F)C(F)(F)OC(F)(F)C(F)(F)C(F)(F)C(F)(F)F,outcome,[1],inactive
same,outcome,[2],inactive
same,outcome,[3],inactive
same,outcome,[4],inactive
O=S(=O)(O)C(F)(F)C(F)(F)OC(F)(F)C(F)(F)F,outcome,[1],inactive
same,outcome,[2],inactive
same,outcome,[3],inactive
same,outcome,[4],inactive
c1ccc(Sc2ccccc2)cc1,outcome,[1],inactive
same,outcome,[2],inactive
same,outcome,[3],inactive
same,AC50,[4],34.1 µM (active)
CCCCCCCC1CCCC1=O (stereo not drawn),outcome,[1],inactive
same,outcome,[2],inactive
same,outcome,[3],inactive
same,outcome,[4],inactive
c1ccc2scnc2c1,outcome,[6],inactive
same,outcome,[8],inactive
same,outcome,[7],inactive
c1ccc2c(c1)-c1ccc3ccc4cccc5cc-2c1c3c45,AC50,[1],39.8 nM (active)
same,outcome,[2],inactive
same,outcome,[3],inactive
same,AC50,[4],2.78 µM (active)
C=C(C)C(=O)OCCC(F)(F)C(F)(F)C(F)(F)C(F)(F)C(F)(F)C(F)(F)C(F)(F)C(F)(F)F,outcome,[1],inactive
same,outcome,[2],inactive
same,outcome,[3],inactive
same,outcome,[4],inactive
CC1=CC(C)C(C=O)C(C)C1 (stereo not drawn) (tested in a mixture with another compound),outcome,[1],inactive
same,outcome,[2],inactive
same,outcome,[3],inactive
same,outcome,[4],inactive
N#CCCNCCC#N,outcome,[9],inactive
same,outcome,[8],inactive
same,outcome,[7],inactive
CC(=O)OC(C)(C)C1CC=C(C)CC1 (stereo not drawn),outcome,[1],inactive
same,outcome,[2],inactive
same,outcome,[3],inactive
same,outcome,[4],inactive
CC=CC(=O)C1=C(C)C=CCC1(C)C,outcome,[1],inactive
same,outcome,[2],inactive
same,outcome,[3],inactive
same,outcome,[4],inactive
CCCCCCCCCC(=O)OCC,outcome,[1],inactive
same,outcome,[2],inactive
same,outcome,[3],inactive
same,outcome,[4],inactive
Nc1ccc(N)c([N+](=O)[O-])c1,outcome,[1],inactive
same,outcome,[2],inactive
same,outcome,[3],inactive
same,outcome,[4],inactive
O=C1OC2(c3ccc(O)cc3Oc3cc(O)ccc32)c2ccccc21,outcome,[1],inactive
same,outcome,[2],inactive
same,outcome,[3],inactive
same,outcome,[4],inactive
COc1ccccc1NC(=O)CC(C)=O,outcome,[1],inactive
same,outcome,[2],inactive
same,outcome,[3],inactive
same,outcome,[4],inactive
O=S1(=O)CC(Cl)(Cl)C(Cl)(Cl)C1,AC50,[1],416 nM (active)
same,AC50,[2],0.346 µM (active)
same,AC50,[3],0.749 µM (active)
same,AC50,[4],1.42 µM (active)
OCC(F)(OC(F)(F)C(F)(OC(F)(F)C(F)(F)C(F)(F)F)C(F)(F)F)C(F)(F)F (stereo not drawn),outcome,[1],inactive
same,outcome,[2],inactive
same,AC50,[3],4.92 µM (active)
same,outcome,[3],inactive
same,AC50,[4],6.21 µM (active)
same,outcome,[4],inactive
N[C@@H](CCC(=O)O)C(=O)O,outcome,[7],inactive
CNC(=C[N+](=O)[O-])NCCSCc1ccc(CN(C)C)o1,outcome,[9],inactive
NC(=O)c1c(Cl)cccc1Cl,outcome,[1],inactive
same,outcome,[2],inactive
same,outcome,[3],inactive
same,outcome,[4],inactive
CCCCC(CC)COC(=O)COc1ccc(Cl)cc1C (stereo not drawn),outcome,[6],inactive
same,outcome,[8],inactive
same,outcome,[7],inactive
O=C(O)C(F)(F)C(F)(F)C(F)(F)C(F)(F)C(F)(F)C(F)(F)C(F)(F)C(F)F,outcome,[1],inactive
same,outcome,[2],inactive
same,outcome,[3],inactive
same,outcome,[4],inactive
OCCN1CCOCC1,outcome,[1],inactive
same,outcome,[2],inactive
same,outcome,[3],inactive
same,outcome,[4],inactive
C=C1CC/C=C(\C)CC[C@@H]2[C@@H]1CC2(C)C,outcome,[1],inactive
same,outcome,[2],inactive
same,outcome,[3],inactive
same,AC50,[4],23.9 µM (active)
CC/C(=C(\c1ccccc1)c1ccc(OCCN(C)C)cc1)c1ccccc1,AC50,[10],82.1 µM (active)
same,outcome,[9],inactive
CCOC(=O)C=Cc1ccccc1,outcome,[1],inactive
same,outcome,[2],inactive
same,outcome,[3],inactive
same,outcome,[4],inactive
CC1(C)[C@H](C=C(Cl)Cl)[C@H]1C(=O)OCc1cccc(Oc2ccccc2)c1,outcome,[1],inactive
same,outcome,[2],inactive
same,outcome,[3],inactive
same,outcome,[4],inactive
CC(=O)OCC=C(C)CCC=C(C)CCC=C(C)C,AC50,[1],30700 nM (active)
same,AC50,[2],20 µM (active)
same,AC50,[3],36.5 µM (active)
same,outcome,[4],inactive
CC(=O)CCC=C(C)CCC=C(C)C,outcome,[1],inactive
same,outcome,[2],inactive
same,outcome,[3],inactive
same,outcome,[4],inactive
C=C(F)C(=O)OC(C(F)(F)F)C(F)(F)F,outcome,[1],inactive
same,outcome,[2],inactive
same,outcome,[3],inactive
same,outcome,[4],inactive
CCC(=O)OCC=Cc1ccccc1,outcome,[1],inactive
same,outcome,[2],inactive
same,outcome,[3],inactive
same,outcome,[4],inactive

# From PubChem BioAssay (EPA / NIEHS)
